# According to article PMC4336329 (PLoS ONE, 2015):
# Hit rate of the full screen: of about 310,000 compounds, about 14,000 (4.5%) showed an effect of 50% or more. The effect is printed as a negative number. The sample holds strong results, similar compounds and a random draw of the others, so the mix is not that of the screen.
# Target: human ether-à-go-go-related gene (hERG) potassium channel (human, UniProt Q12809)
# Assay: primary screen, population patch clamp on CHO cells stably expressing hERG; higher = less effect of the substance
# 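Also: peak tail current of the secondary pulse compared with the same well before compound.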
# Sequence of human ether-à-go-go-related gene (hERG) potassium channel (Q12809 whole entry, looked up): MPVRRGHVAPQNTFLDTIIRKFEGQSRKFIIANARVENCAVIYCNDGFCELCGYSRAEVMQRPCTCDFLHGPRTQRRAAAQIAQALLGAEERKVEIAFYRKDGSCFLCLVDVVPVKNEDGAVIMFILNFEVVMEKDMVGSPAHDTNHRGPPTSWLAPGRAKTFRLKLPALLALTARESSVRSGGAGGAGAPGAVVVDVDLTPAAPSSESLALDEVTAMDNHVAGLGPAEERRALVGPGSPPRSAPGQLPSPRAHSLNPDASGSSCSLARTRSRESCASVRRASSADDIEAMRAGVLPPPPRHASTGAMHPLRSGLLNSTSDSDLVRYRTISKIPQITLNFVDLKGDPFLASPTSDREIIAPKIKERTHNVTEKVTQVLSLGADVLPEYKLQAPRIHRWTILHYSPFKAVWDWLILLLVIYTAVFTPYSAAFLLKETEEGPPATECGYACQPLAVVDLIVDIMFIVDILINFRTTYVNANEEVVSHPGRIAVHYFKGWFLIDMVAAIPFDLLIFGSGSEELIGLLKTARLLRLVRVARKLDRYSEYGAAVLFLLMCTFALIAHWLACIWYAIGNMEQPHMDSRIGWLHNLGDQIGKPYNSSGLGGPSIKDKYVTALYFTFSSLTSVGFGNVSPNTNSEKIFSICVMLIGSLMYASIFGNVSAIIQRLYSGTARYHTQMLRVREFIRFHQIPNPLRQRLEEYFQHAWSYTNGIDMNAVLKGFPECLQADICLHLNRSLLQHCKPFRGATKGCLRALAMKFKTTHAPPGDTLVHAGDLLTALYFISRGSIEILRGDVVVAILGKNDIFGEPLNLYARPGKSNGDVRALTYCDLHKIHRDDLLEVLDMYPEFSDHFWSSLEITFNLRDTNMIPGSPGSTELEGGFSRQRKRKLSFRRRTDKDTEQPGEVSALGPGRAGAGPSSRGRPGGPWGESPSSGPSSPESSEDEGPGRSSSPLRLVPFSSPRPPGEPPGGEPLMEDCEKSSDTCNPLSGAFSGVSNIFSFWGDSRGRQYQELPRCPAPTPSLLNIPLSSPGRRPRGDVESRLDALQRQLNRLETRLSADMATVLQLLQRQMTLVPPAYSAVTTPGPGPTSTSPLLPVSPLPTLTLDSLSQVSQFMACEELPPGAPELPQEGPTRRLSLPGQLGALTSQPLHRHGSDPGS
row,Compound,"hERG current change (%, negative = inhibition) at 10uM [%]"
1,CCOC(=O)C1CCN(C(=O)CSc2ccc(Cl)cc2)CC1,-32.5
2,O=C1c2ccccc2NC(c2ccc(O)cc2)N1Cc1ccco1 (stereo not drawn),-24.3
3,Cc1ccc(NCC(O)C(O)C(O)CO)cc1C (stereo not drawn),14.9
4,COc1cc(/C=C/c2cccc[n+]2C)ccc1OCC(=O)Nc1ccccc1.[I-],8.86
5,CN(C[C@H](Cc1ccccc1)N(C[C@H](Cc1ccccc1)N(CC1(c2ccccc2)CC1)N=O)N=O)N=O.[Na+],12.8
6,COC(=O)CCN1CCC(c2cc(-c3cccc(C(F)(F)F)c3)n[nH]2)CC1,-72.2
7,N#Cc1cn(CC(=O)N2CCCC2)c2ccccc12,8.6
8,CCc1c(C)nc(N)n2c(SCC(=O)Nc3ccccc3)nnc12,12.5
9,CC(C)C(CCN1C(=O)CCC1=O)C1CCOC(C)(C)C1 (stereo not drawn),4.36
10,COc1cccc(C2C=C(c3ccc(OC)cc3OC)Nc3nnnn32)c1 (stereo not drawn),1.76
11,CC(=O)N1N=C(c2cccc([N+](=O)[O-])c2)OC1c1ccc(Cl)cc1Cl (stereo not drawn),8.14
12,CCCC1(c2ccccc2)NC(=O)N(CC(=O)Nc2cc(S(=O)(=O)N3CCOCC3)ccc2Cl)C1=O (stereo not drawn),-22.6
13,COc1ccc(CN2CC(=O)N(c3ccc(C)c(C)c3)C2=S)cc1OC,12.2
14,COc1cc(CCC(C)NCc2ccccc2)ccc1O (stereo not drawn),-3.87
15,CCN(CC)c1ccc(NC(=O)c2ccc(=O)[nH]c2)cc1S(=O)(=O)Nc1ccc(OC)cc1,-7.22
16,CCC1=Nc2cc(C(=O)NCCN3CCCC3)ccc2Sc2ccccc21,-52.1
17,O=C(c1ccc2ccccc2c1)N1CCN(Cc2ccccc2)CC1,-24.4
18,CCSc1sccc1C1C(C#N)=C(N)N(c2cccnc2)C2=C1C(=O)CC(C)(C)C2 (stereo not drawn),-50.4
19,Fc1ccc(-c2nnn(Cc3nc4ccccc4s3)n2)cc1,-11.2
20,O=C(Nc1ccccc1)c1cccc(S(=O)(=O)Oc2ccc([N+](=O)[O-])cc2)c1,-56.4
21,CCOc1c2ccc(C(=O)NCc3ccc4c(c3)OCO4)cc2nn1C,17.6
22,CC(C)(C)c1ccc(OCC(O)CN2CCN(c3ccccn3)CC2)cc1.Cl (stereo not drawn),-16
23,COC(=O)CCC(=O)NC(=S)Nc1cc(Cl)ccc1Cl,10.5

row,Compound,"hERG current change (%, negative = inhibition) at 10uM [%]"
1,CCN(CC(=O)NCc1ccc(Cl)cc1)C(=O)COc1ccc(C)cc1C,-78.4
2,Cl.OC(CNC1CCCC1)COCCOc1ccc(Br)cc1 (stereo not drawn),-27.4
3,CCN1C(=O)C(CC(=O)NCCc2ccccc2)N(NC(=O)c2cccnc2)C1=S (stereo not drawn),-21.1
4,Cc1cc(N2CCN(Cc3ccc4c(c3)OCO4)CC2)n2ncnc2n1,7.64
5,Cn1ncc(C#N)c1NC(=O)C1CC(c2ccc(Cl)c(Cl)c2)=NO1 (stereo not drawn),-9.94
6,Cn1c(SCC(=O)N/N=C/C=C\c2ccco2)nc2ccccc21,-50.6
7,CCOC(=O)c1cccc(Nc2ncnc3ccccc23)c1.Cl,-24.9
8,CCn1c(SCC(=O)N2c3ccccc3CC2C)nnc1-c1ccco1 (stereo not drawn),-17.6
9,Cc1nn(C)c(C)c1CNC(=O)Nc1cccc(Cl)c1C,1.35
10,CSc1nnc(C)c(=O)n1COC(=O)c1ccc(S(=O)(=O)N2CCCC2)cc1,-22.8
11,CN1CCN(S(=O)(=O)c2ccc(CNC(=O)c3ccccc3)s2)CC1,23.1
12,Cc1cc(SCC(=O)Nc2cccc(S(N)(=O)=O)c2)c(C)cc1Br,30.8
13,O=C(C1CCN(S(=O)(=O)c2ccc(F)cc2)CC1)N1CCOCC1,15.3
14,Cn1nc(-c2ccc(N3CCCCC3)c(NC(=O)c3ccco3)c2)c2ccccc2c1=O,9.65
15,CCOC(=O)C1C(=O)C=C(c2ccc([N+](=O)[O-])cc2)CC1c1ccccc1 (stereo not drawn),-63.5
16,Cc1cccn2c(=O)c3cc(C(=O)O)n(C)c3nc12,6.65
17,CC(C)OCC1CC(CC(=O)Nc2ccc([N+](=O)[O-])cc2)C(=O)O1 (stereo not drawn),-34.1
18,COc1ccc(S(=O)(=O)N2CCOc3ccccc32)cc1,-1.55
19,COc1ccc(-n2ncc3c2CC(C)(C)CC3NC(=O)CN2CCOC2=O)cc1 (stereo not drawn),-32.9
20,O=C(NC1CCCc2c1cnn2-c1cc(F)cc(F)c1)c1ccncc1 (stereo not drawn),-64.1
21,CCOC(=O)c1c(-c2ccccc2Cl)csc1NC(=O)CSc1nc(C)cc(=O)[nH]1,4.37
22,CC#CC(=O)N1CCC(CCc2ccccc2)(C(=O)OCC)CC1,-61.4
